Screen size: about 53,000 sequences; about 3,700 (7%) were called active.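 Rule for the calls: active = gene knockdowns whose robust z-score for IL-1 alpha signal is at least 2 or at most -2, so actives lie on both sides; inactive = the rest.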 Only a selection was taken, and actives are over-represented in it overall.

A short description of this assay: Components of the Cytosolic LPS Sensing Pathway: Gene Identification via Genome-wide siRNA Screen. The note with it: RAW264.7 macrophages, IL-1a HTRF, actives lie on both sides, screened at 100 nM (by protocol), cells primed 5 h with Pam3CSK4 first. An excerpt:
Non-canonical inflammasome activation by cytosolic LPS is a critical component of the host response to Gram-negative bacterial infection, however we lack a comprehensive understanding of the cellular processes that control this pathway. Here we describe a genome-wide siRNA screen to identify genes regulating the mouse macrophage IL-1 alpha response to cytosolic LPS.
RAW264.7 cells were maintained in complete DMEM media, comprising DMEM with 4.5 g/L glucose, 10% FBS (Gemini Bio-Products, West Sacramento, CA), 2 mM Glutamine (Lonza) and 20 mM HEPES (Lonza), hereafter complete DMEM.
The RNAi screen was conducted in 384-well format using the Ambion Silencer Mouse Genome siRNA Library (#4391425), which consists of three unique, nonoverlapping, nonpooled siRNAs for each of 17,000 gene targets. siRNA reagents ([…]) were stamped into 384-well white flat-bottom microplates (Corning, 3570) using a Velocity11 VPrep liquid handling system (Agilent) integrated into a BioCel robotic platform (Agilent) in columns 1-22, leaving columns 23-24 empty for negative (Ambion, Negative control #1) and positive (mouse Casp4) controls, respectively. The median value of each plate's negative control column was used to normalize sample wells, and the positive control was used to assess transfection efficiency and assay performance.
Lipofectamine RNAiMAX Transfection Reagent ([…]; Invitrogen) was added in […] serum-free, antibiotic-free media to plate wells using a Thermo Scientific Matrix WellMate and Microplate Stacker. Plates were incubated for 45 min at room temperature to allow for the sufficient formation of siRNA-lipid complexes. Cells were seeded at a density of 1x10^4 cells per well in 20 microL media containing 20% (vol/vol) FBS without antibiotics. The final concentration of siRNA in each well was 100 nM. Cells were cultured for 48h at 37 degrees C in 5% CO2 before addition of […] of TLR ligand Pam3CSK4 for 5 hours. The medium was then removed, replaced with […] growth media and cell were transfected with […] of LipidA and TransIT-TKO (Mirus) for 24 hour. At the end of the LipidA treatment, […] of supernatant was transferred to a 384 Greiner Bio-one non-binding low volume plate and […] of IL-1a HTRF reagent (Cisbio, 62MIL1APEH) was added and incubated at room temperature overnight. The plates were read on an EnVision plate reader (PerkinElmer). Cell viability was measured by adding 20ul Cell Titer Glo to the original plate and running a luminescence read on the EnVision. The quantified IL-1a signal for each siRNA gene-targeted well was divided by the median of the negative control wells and multiplied by 100 to achieve a negative control normalized value for each well/siRNA. This normalized value was then used to generate a robust z-score by first taking the log of each value and then by subtracting the median and dividing by the […].
Background: In TR-FRET formats the signal depends on donor and acceptor labels being close together.
For GCGAUCAAAAUUGUGUCACTT against Minar2, the z-score is -0.776 (inactive). Regarding GCAGAAGAAGAAGGGUUCCTT against Emx1, the z-score was 3.59 (active).

For GGGUAUUGGUUUUAGAGCATT against Emd, the z-score was 0.37 (inactive). To GCUAUCUCGGUGUCAACUUTT against Aqp7 belongs -1.26 (inactive). To GCUACUUAAGGGUUUGGAUTT against Pcdhb3 belongs 4.67 (active); to CCGAAGUGCCAUGCCAUUUTT against Pdlim1, 0.399 (inactive). For GGGAUCAAGUUAAAUAGACTT against Snhg16 the value was -0.184 (inactive). GGUGGAUAAAGCUUAAAUATT against V1rg10: the z-score was -0.258 (inactive). To GCCCAAGCAGUUCAUUCAUTT against Epc2 belongs 0.665 (inactive). In the case of GGCCGGUUAGCUAAUCAGATT against Armc10, the z-score is 2.03 (active). For UGCCCAAGACUCAGAAGUCTT against Igf1 the value was 0.0658 (inactive); for GGACACUAUCCGUGCAUCUTT against Tsg101, -1.13 (inactive); for GGAGAAGGACCAUCUAAAGTT against Cmah, 0.901 (inactive). For CCAUUAAUUACGUGUUUGUTT against Dixdc1 the value was -0.104 (inactive); for GGAUUCCAAAUGCUUACAATT against Lysmd3, 0.757 (inactive); for GCAAUCUAUAAGAGGUACATT against Axin2, 1.79 (inactive).

As for CCAGCUAUGAAUCAGAAUGTT against Bend6, the z-score is 2.6 (active). For CCUAUGAUUCAGCAAUACUTT against Col17a1 the value was 0.677 (inactive); for GGAUGGAGAGAUAAGAAAATT against Lmntd1, -0.572 (inactive); for GGUCCUCUCAGACAUGAAGTT against Pagr1a, -0.237 (inactive). For GCUGGGUUGCUGAUUUUUGTT against Arl5a the value was -0.881 (inactive); for “GGAGAUCUUGAGAUUGUAUTT against Ticrr”, 0.424 (inactive); for “GGAAAUCUUCAUGAUCAGUTT against Fam24b”, -2.24 (active). For GGAAAAAGCACCAUUGUGATT against Gnao1 the value was -0.819 (inactive); for GGAACCUCUCAGAUUUUCATT against Zfp599, 0.828 (inactive). Consider CCUAUGAGUCUUACGUGAATT against Cyp4x1, for which the z-score is 0.693 (inactive). For GCACCUUUGAGUGCAACAUTT against Rnf185 the value was -2.37 (active); for GGGUGAUUUCUAUUCACUATT against Pam, -0.633 (inactive); for GGCAAAAGCACUGAAGAGATT against Ar, -0.63 (inactive).

With GGGAAGGAUUAUGUCAAAUTT against Kit, the z-score was 0.328 (inactive).

Consider CCACGUCCUCUACUUGUAUTT against Nmbr, for which the z-score was -0.813 (inactive). To GCUUCUGUUCGUUACGUCCTT against Ndufc2 belongs 2.55 (active). To GGCCAAACUAAUGUUUUUCTT against Prox2 belongs -0.594 (inactive); to GGACCUGUAUUCUCAGGGATT against Lce1a2, -0.251 (inactive). As to GCAGACAGCUUCUCACUAUTT against Tmem114, the z-score is -0.431 (inactive). Consider “CCGUAGACUCGGUGAAGCUTT against Plpbp”, for which the z-score is -0.143 (inactive).

As for GGCUAAUGGACAAAAAAUUTT against Pacrgl, the z-score is 0.28 (inactive). On to GGCCUGGAUUCCUUAACAATT against Lgi1, for which the z-score was -3.23 (active). For GGUUCUGGUAUAAGUUAACTT against Gabrg3 the value was 0.292 (inactive); for CGUUGGAUCUUGAUAAAACTT against Lpar2, 0.179 (inactive). For “CCAUUUAUAUCAGGCAUCATT against Lrit1” the value was -0.647 (inactive); for CCGAAAAUGGUUAGGACAUTT against Kynu, 1.44 (inactive). To CCAGAAACCAAUCUUUCUUTT against Serpinb1a belongs -0.0285 (inactive). For the sequence GCCAAAGACUCUUAUAAGUTT against Bnc1, the z-score is -0.455 (inactive). For the sequence GGGCGAUAUUAUGAGCAACTT against Atp1b2, the z-score was 3.78 (active).

As to GGACAAGAAAAAGUCCAGATT against Dhx38, the z-score is -1.17 (inactive). To CAGGGCAAGGUGAUAUCUGTT against Olfr1411 belongs -0.428 (inactive); to GGCAUCUUUCAUAAAACCGTT against Atad3aos, -0.622 (inactive); to GCAUCACUGGAUUGUGGAUTT against Tm9sf2, 0.188 (inactive). With GGGAAAAAUGGACUAGCAUTT against Ahctf1, the z-score is 0.888 (inactive). For CCAUGGCACAGACAGCUAUTT against Celf1 the value was -2.02 (active); for “GGACAAAUUGUAUGGCGAATT against Hecw2”, -0.402 (inactive); for GGCUGUUCAAAAAUUUCGGTT against Sox17, -0.261 (inactive). Regarding CGUUUUUAUGAGGAGGCCUTT against N4bp3, the z-score was -0.897 (inactive). To GGUAUAAGUUGGCAAGAUCTT against Cry2 belongs 0.849 (inactive); to GCAAUCUCUCCUUUUGUGATT against Olfr1128, 0.426 (inactive).

In the case of GUGAGACCAAGUUACAGGATT against Olfr1504, the z-score is 1.5 (inactive). To AGUCUCCAAAUGCAUUUAATT against Serpinb9g belongs -2.5 (active); to GCAAAACUUGGAACGAUUUTT against Ddx1, 0.153 (inactive); to GGCGAGAGAGAUGAGUAAATT against Smim3, -1.63 (inactive). For GGAGACUUCAGCACCUUUGTT against C4a the value was 0.455 (inactive).

Turning to GGCUUCGUAGCUUUACAAATT against Abca6, the z-score is -0.846 (inactive).

On to GGAAUGCAGCCAUCCUAUCTT against Mia, for which the z-score was 0.0985 (inactive).

On to CUUACCACCCUGAGUUUCATT against Olfr1066, for which the z-score is -3.2 (active). As for GCAAUGCAUGAAGACUCGUTT against Ecsit, the z-score is 0.835 (inactive). With CCUCAAUUGGAUAAAGAAGTT against Gzma, the z-score was 1.7 (inactive). For GGUGAUGUAUGUUACGCUGTT against Srsf1 the value was -0.00436 (inactive); for GGUAGAGAACCAGAGGCAUTT against Ninj2, -0.164 (inactive).

Regarding GUGAGAAGUUGUGUAGAGCTT against Fmc1, the z-score was 1.84 (inactive).

In the case of GGACAAAUACCACAAGUUGTT against Simc1, the z-score is 2.13 (active). To GGAGAUUCUGUGCAAUGCATT against Dnajc12 belongs -0.0758 (inactive); to GGAUAUACACAACAGGCACTT against Tceal9, 0.422 (inactive); to CGGAUUUCAUGGCUCAAGATT against Gfm2, -0.123 (inactive).

GCAGAUCAAUGACUAUAGATT against Arhgef11: the z-score is 0.858 (inactive). With GCAAUGGUUUCGGCUACGATT against Hoxb3, the z-score was 2.18 (active). CGGGUAAUAUUCUUUUCAATT against Rex2: the z-score is 1.76 (inactive).

As for GGACGAUGUAUUGUUAUUGTT against Lrp10, the z-score was 1.49 (inactive). To GCACUUUGGGUUUAAGUACTT against Ndrg4 belongs 3.7 (active); to GCUUCAGGAGCUCUACUGUTT against Catsper3, -0.736 (inactive); to GGAGAUCUUAGCAAAGUAUTT against Degs1, 2.41 (active).

Turning to GGUGUCUGGAGGGAGAUUUTT against Peli3, the z-score was 0.245 (inactive). To GGAGAUGAAGUUAAAGCGATT against Slc26a6 belongs 0.619 (inactive); to GCGAUAUGAAUAUCAUCUUTT against Fbxo22, -0.0727 (inactive). To GGAUAUUGAUGUUUCAAGUTT against Neo1 belongs -0.241 (inactive); to GGGAAGAUUGAUUUUAUCGTT against Abcb11, 2.31 (active); to GGUGUGGGAUUUCUACACUTT against Sbf1, 0.0854 (inactive).

With GGAGAUGAAAAGAGAAAUCTT against Cct6b, the z-score is 2.41 (active). For GGCAAACCGACAGACUUCUTT against Riok1 the value was -0.033 (inactive). To GGCUUUUCAGACCAAGCUUTT against 3830406C13Rik belongs 0.322 (inactive); to CGAGGCUAACAAACUCAUATT against Guca2a, 0.883 (inactive); to CCACUAAGGUUUGAAGAAGTT against Nes, 1.21 (inactive).

For the sequence GGAAGUUUACCAGUCUAUCTT against Pik3c2a, the z-score is 1.4 (inactive). To GGGAUUGUGUGAAUCAUACTT against Tmem230 belongs -1.27 (inactive); to GGAGAAAGUUGAACGUAUUTT against Cct2, -2.58 (active).

With GCUGUUCUAUCAGACCUUUTT against Cyp2b10, the z-score was -0.236 (inactive).

Consider GGAAGCGGGAGAUAGAGGATT against Xpo6, for which the z-score is -0.108 (inactive). For GGGUUGGUAUAGCUUUCAGTT against Zfp619 the value was -0.948 (inactive); for GCUCAAAAAACCGAAAUGATT against Cd274, -1.03 (inactive). For GGAGAAAGAGAUUCCUAUUTT against Triap1 the value was -0.818 (inactive). To GGUACUGACGCAUCUGAGGTT against Spata5l1 belongs 1.53 (inactive).

As to GGUGAUAACUCCGGGCCAATT against Fam3b, the z-score is 2.32 (active).

As to GGAGAAGACACAGAGAACCTT against Pkd2l1, the z-score was 0.645 (inactive).

Consider GCCACAUCCUAUGUGAUGATT against Olfr1349, for which the z-score is -0.647 (inactive). GCUAAUAACUUUUCAGUGATT against Olfr381: the z-score is 0.549 (inactive). For GCCCGUAUAGGUAUUGGUCTT against Mpg the value was 2.06 (active). For GGAACAAGAAACCACAAUGTT against Agpat1, the z-score was 0.281 (inactive). To GGACCUUCGUGAGAAUUUCTT against Mst1 belongs 0.521 (inactive).

The record behind these values is PubChem BioAssay AID1508600 (Functional Genomics Laboratory (NCATS/FGL), 2020).
